Screening data (PubChem)
NadD inh = inhibitors of S. aureus NadD, primary screen, biochemical, colorimetric, uHTS; inhibition, % at 20 µM; actives 0.78% (n = 360,000); purified NadD enzyme, colorimetric absorbance read-out; in the data active = inhibition above about 26%
GRK2 inh = compounds blocking aptamer binding on GRK2 – biochemical, human GRK2, bead flow cytometry, HTS, primary screen. Beta-adrenergic receptor kinase 1 (Homo sapiens), P25098. FAM-aptamer displacement from GRK2. inhibition of aptamer binding, % at 10 µM. actives 0.59% (n = 330,000). AID 488847, 2010;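 active = inhibition of aptamer binding above 40%, roughly 3 SD of noise, on plates passing a quality check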;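 also: median bead fluorescence of bound FAM aptamer so fluorescent compounds give negative values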
Exocytosis inh = LAMP-1 surface exposure blockers, TALL-104 cells – cell-based, flow cytometry, MLPCN library, primary screen; TALL-104 LAMP-1 surface exposure; cells stimulated with thapsigargin and PMA; inhibition, % at 10 µM; actives 0.66% (n = 360,000); AID 651702, 2012;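 active = inhibition above about 55%, limit read from the data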
Beta2AR agonist = beta2AR agonists driving receptor internalization, primary screen, cell-based, FAP fluorogen, flow cytometry. Am2.2-beta2AR cells. response, % (test concentration not listed). actives 0.43% (n = 340,000);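 active = response above a set limit, near 3 SD of response in nonfluorescent compounds, cut at about 42% in these data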
Target sequence (P07550 whole entry, looked up): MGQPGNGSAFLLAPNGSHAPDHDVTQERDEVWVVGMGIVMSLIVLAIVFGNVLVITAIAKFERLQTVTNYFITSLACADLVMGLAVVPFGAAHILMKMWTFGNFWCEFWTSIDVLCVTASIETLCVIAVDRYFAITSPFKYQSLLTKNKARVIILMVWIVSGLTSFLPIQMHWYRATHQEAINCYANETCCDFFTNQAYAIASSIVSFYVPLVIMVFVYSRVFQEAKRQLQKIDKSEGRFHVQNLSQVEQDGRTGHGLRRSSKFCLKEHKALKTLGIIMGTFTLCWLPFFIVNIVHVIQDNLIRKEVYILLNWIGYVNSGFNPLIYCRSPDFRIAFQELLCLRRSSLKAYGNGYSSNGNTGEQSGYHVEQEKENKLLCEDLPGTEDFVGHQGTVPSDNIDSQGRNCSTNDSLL
PP1 counter = PP1-alpha phosphatase inhibitors, primary screen, counter-screen for PP5 inhibitor project, biochemical, fluorescence, OMFP substrate, single point. Serine/threonine-protein phosphatase PP1-alpha catalytic subunit (Homo sapiens), P62136. purified PP1alpha. inhibition, % at 6.7 µM. actives 0.9% (n = 320,000). AID 2235, 2010;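 active = inhibition above the mean inhibition of all tested compounds plus 3 SD, computed separately for each screening campaign, cut at about 15% in these data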
NadD inh conf = inhibitors of S. aureus NadD, confirmation, biochemical, colorimetric, single concentration; shares compounds with NadD inh; purified S. aureus NadD, colorimetric enzyme assay; actives 13% (n = 2,000); inhibition, % at 20 µM; in the data active = inhibition mostly above about 42%, no sharp cut-off; inactive = mostly below about 42%
An asterisk follows results filed as active; / = no result given. An excerpt weighted towards active compounds, which were near 2.9% of everything screened.

SMILES | NadD inh | GRK2 inh | Exocytosis inh | Beta2AR agonist | PP1 counter | NadD inh conf
COc1cc(CNCCNC(=O)c2nonc2N)ccc1OCc1ccc(Cl)cc1 | -12 | 0 | 26 | 11 | 1 | /
CCC(=O)NC(/C=C/c1ccccc1)c1cc([N+](=O)[O-])c2cccnc2c1O (centres undefined) | / | 0 | / | / | 1 | /
Cc1ccc(C)c2nc(N3CCCC3)c(C#N)cc12 | 32* | 8 | 4 | 4 | -2 | 11
CC(C)C[C@@H](CNC(=O)OC(C)(C)C)NC(=O)c1nc[nH]c1C(=O)N[C@@H](CC(C)C)C(=O)CNC[C@H](CC(C)C)NC(=O)c1nc[nH]c1C(=O)N[C@@H](Cc1c[nH]c2ccccc12)C(=O)OC(C)(C)C | 30* | 1 | -1 | 7 | / | 5
CC(C)=CC(=O)NCc1c(Cl)cccc1-n1cccc1 | -10 | 0 | -1 | -9 | 0 | /
C[C@H](CO)N1C[C@H](C)[C@@H](CN(C)C(=O)Nc2ccccc2)Oc2ccc(NC(=O)Nc3ccccc3)cc2C1=O | 13 | 0 | 0 | -6 | / | /
Cc1ccc(N2CC(NC(=O)C3CC3)CC2=O)cc1 (centres undefined) | 2 | 0 | -1 | 7 | -4 | /
O=C(CNS(=O)(=O)c1ccc2ccccc2c1)OCC(=O)c1ccc(Br)s1 | 6 | 0 | 0 | 1 | 4 | /
O=C(O)CCC1C(=O)NC(=O)CC1c1ccccc1 (centres undefined) | 0 | / | 4 | / | / | /
Cc1ccc(Nc2nnc(SC/C(O)=C(\C#N)c3nc4ccccc4[nH]3)s2)c(C)c1 | 56* | 7 | 0 | 0 | 11 | 61*
O=C(Nc1c2c(nn1-c1ccc(F)cc1)CSC2)c1ccc(S(=O)(=O)N2CCOCC2)cc1 | 42* | 0 | -2 | 5 | 5 | 34
COc1ccc(CCN2CCCC(CN(C)C(=O)c3ccoc3)C2)cc1 (centres undefined) | -3 | 0 | 0 | 0 | / | /
Cc1ccc(C2C(C=Nc3c(C)n(C)n(-c4ccccc4)c3=O)=C(c3ccccc3)Oc3ccccc32)cc1 (centres undefined) | 38* | 0 | 2 | 2 | 7 | 11
COc1ccccc1C(=O)Nc1ccc(Oc2nnc(-c3ccc(C)cc3)c3ccccc23)cc1 | 52* | 1 | -2 | 1 | 13 | 17
COC(=O)CCCC1=CC2=CC(=O)C(C)(OC(=O)c3cccs3)C(=O)C2=CN1Cc1ccccc1 (centres undefined) | 8 | 3 | -4 | -3 | 9 | /
COc1ccc(-n2c(=S)[nH]c3c(sc(=S)n3-c3ccccc3)c2=O)c(OC)c1 | 30* | 2 | 5 | 7 | -2 | 14
O=C(CN1CCCc2ccccc21)NC(=O)NCc1ccccc1 | -4 | 1 | 2 | 7 | -1 | /
COc1ccc(OC)c(CCNC(=O)c2ccc3c(=O)[nH]c4c(C(=O)NC(C)C)sc(=S)n4c3c2)c1 | 33* | 0 | 13 | 7 | -2 | 13
O=C(C1CCCN(S(=O)(=O)c2ccc(Br)cc2)C1)N1CCN(Cc2ccccc2)CC1 (centres undefined) | 2 | 4 | 8 | 0 | 5 | /
O=C(NC1CCN(S(=O)(=O)c2ccccc2C(F)(F)F)CC1)c1ccco1 | 6 | 0 | -1 | -6 | -5 | /
NC(=O)[C@@H]1CC2(CC(c3cccc(NC(=O)CC(c4ccccc4)c4ccccc4)c3)=NO2)CN1C(=O)COc1ccc(Cl)cc1 (some centres undefined) | 39* | 6 | -1 | 8 | 12 | 27
Cc1noc(NS(=O)(=O)c2ccc(NC(=O)c3ccccc3NS(=O)(=O)c3ccc(F)cc3)cc2)c1C | 1 | 0 | -1 | -2 | / | /
CC1(O)C(=O)C=C2C=C(C3CC3)OC=C2C1=O (centres undefined) | / | 5 | / | / | 0 | /
O=C(COC(=O)CCC(=O)c1ccc(F)cc1)Nc1nnc(-c2ccccc2)o1 | 12 | 0 | 3 | 1 | 2 | /
N#Cc1cccnc1N1CCN(C(=O)c2cccc3c2C(=O)c2ccc(-c4ccc(Cl)c(C(F)(F)F)c4)cc2S3(=O)=O)CC1 | 35* | 1 | -2 | -8 | / | 3
O=C(Nc1cccc(S(=O)(=O)NC2=NCCCCC2)c1)c1cc(-c2ccc(Cl)cc2)nc2ccccc12 | 26* | 3 | -1 | -3 | 0 | 32
COc1ccccc1C(=O)NCC(=O)OCC(=O)N(CC(C)C)c1c(N)n(Cc2ccccc2)c(=O)[nH]c1=O | -3 | 0 | 0 | -1 | -3 | /
